We go through 30 compounds from ChEMBL document CHEMBL2218924, “A broad activity screen in support of a chemogenomic map for kinase signalling research and drug discovery” (Biochem J, 2013).

SMILES strings stand for the structures.

One experiment deals with T1, Tyrosine-protein kinase TXK (Homo sapiens) (UniProt P42681).
T1 sequence (whole entry): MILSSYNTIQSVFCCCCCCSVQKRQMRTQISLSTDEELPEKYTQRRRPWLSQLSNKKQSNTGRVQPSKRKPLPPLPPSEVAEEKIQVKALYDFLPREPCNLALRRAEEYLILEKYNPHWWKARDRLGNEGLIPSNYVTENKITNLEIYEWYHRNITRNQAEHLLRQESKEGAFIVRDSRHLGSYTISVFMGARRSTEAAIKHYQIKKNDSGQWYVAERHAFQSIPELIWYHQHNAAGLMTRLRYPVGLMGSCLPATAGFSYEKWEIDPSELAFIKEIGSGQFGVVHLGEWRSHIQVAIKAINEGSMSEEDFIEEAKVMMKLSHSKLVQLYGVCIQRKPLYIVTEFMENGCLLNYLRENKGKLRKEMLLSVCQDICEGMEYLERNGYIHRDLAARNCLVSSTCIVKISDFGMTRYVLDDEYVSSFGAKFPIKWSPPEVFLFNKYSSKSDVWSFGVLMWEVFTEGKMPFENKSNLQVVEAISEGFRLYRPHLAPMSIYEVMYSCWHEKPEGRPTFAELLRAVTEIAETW
The note with it: at 10 µM.
Broadly, the residual activity is the signal under treatment as a percentage of the control signal. As for `O=C1NC(=O)/C(=C/c2ccc3c(c2)OC(F)(F)O3)S1`, the residual activity stood at 104%.
Still for that read-out and setting: the same measure for `CC(=O)c1ccc(N2CCOCC2)cc1O`: 86%; for `Nc1n[nH]c2nnc(-c3c(-c4ccccc4)nn4ccccc34)cc12`: 60%; for `Nc1nc(Nc2ccc(S(N)(=O)=O)cc2)nn1C(=S)Nc1c(F)cccc1F`: 32%.
For the compound `Cn1cnc2cc3c(Nc4cccc(Br)c4)ncnc3cc21`, the residual activity is 60%.

The target in another experiment is T2, Serine/threonine-protein kinase ULK2 (Homo sapiens) (UniProt Q8IYT8).
T2 sequence (whole entry): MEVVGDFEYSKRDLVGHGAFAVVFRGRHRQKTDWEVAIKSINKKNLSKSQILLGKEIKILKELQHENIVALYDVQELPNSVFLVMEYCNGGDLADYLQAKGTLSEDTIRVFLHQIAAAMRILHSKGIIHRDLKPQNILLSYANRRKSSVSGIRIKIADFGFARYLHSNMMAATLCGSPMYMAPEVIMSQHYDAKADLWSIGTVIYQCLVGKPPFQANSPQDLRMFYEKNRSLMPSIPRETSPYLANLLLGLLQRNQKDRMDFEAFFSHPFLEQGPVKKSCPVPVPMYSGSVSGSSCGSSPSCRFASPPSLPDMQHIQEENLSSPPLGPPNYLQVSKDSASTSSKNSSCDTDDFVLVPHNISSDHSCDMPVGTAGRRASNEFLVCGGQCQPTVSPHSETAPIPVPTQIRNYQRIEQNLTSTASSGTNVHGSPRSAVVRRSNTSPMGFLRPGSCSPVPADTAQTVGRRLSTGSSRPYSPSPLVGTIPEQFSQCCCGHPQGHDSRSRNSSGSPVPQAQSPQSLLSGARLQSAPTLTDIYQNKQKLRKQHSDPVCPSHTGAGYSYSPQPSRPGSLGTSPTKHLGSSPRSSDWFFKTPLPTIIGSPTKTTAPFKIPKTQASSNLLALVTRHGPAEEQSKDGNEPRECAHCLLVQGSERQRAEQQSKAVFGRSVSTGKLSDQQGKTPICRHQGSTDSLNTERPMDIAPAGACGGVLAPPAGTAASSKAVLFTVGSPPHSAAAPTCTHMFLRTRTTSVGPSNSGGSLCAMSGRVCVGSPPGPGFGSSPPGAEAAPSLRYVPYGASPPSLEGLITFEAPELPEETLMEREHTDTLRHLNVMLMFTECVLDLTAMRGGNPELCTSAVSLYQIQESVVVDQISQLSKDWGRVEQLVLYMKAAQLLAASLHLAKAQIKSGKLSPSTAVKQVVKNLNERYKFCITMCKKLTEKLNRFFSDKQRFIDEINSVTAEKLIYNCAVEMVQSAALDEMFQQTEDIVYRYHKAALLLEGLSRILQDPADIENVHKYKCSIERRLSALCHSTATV
The note with it: at 1 µM.
As to `COc1ccc(CNc2nc(N(CCO)CCO)nc3c2ncn3C(C)C)cc1`, the residual activity was 97%.
On to `C[C@@H](N)[C@H]1CC[C@H](C(=O)Nc2ccncc2)CC1`, for which the residual activity was determined as 85%.
Still for that read-out and setting: the same measure for `Cc1cc2ncc(-c3ccccc3)nc2cc1C`: 104%; for `CCN(CC)C(=O)c1ccc(Nc2nc(OCC3CCCCC3)c3nc[nH]c3n2)cc1`: 80%.
Regarding `Cc1ccc(S(=O)(=O)/C=C/C#N)cc1`, the residual activity worked out at 109%.
Consider `c1ccc2c(-c3ccncc3)c[nH]c2c1`, for which the residual activity worked out at 104%.
As to `Cc1cncc2cccc(S(=O)(=O)N3CCCN(C(=O)CN)C[C@H]3C)c12`, the residual activity stood at 93%.
Same read-out and setting: the same measure for `N#CCCc1ccc2c(c1)-c1[nH]c3ccc([N+](=O)[O-])cc3c1CC(=O)N2`: 47%.
For `CO[C@H]1C[C@@H]2CC[C@@H](C)[C@@](O)(O2)C(=O)C(=O)N2CCCC[C@H]2C(=O)O[C@H]([C@H](C)C[C@@H]2CC[C@@H](O)[C@H](OC)C2)CC(=O)[C@H](C)/C=C(\C)[C@@H](O)[C@@H](OC)C(=O)[C@H](C)C[C@H](C)/C=C/C=C/C=C/1C`, the residual activity was determined as 91%.
Still for that read-out and setting: under `COc1ccc(S(=O)(=O)N(CCO)c2ccccc2CN(C)C/C=C/c2ccc(Cl)cc2)cc1` stands 113%; under `O=C1Nc2ccccc2/C1=C1/Nc2ccccc2/C1=N\OCCC(O)CO` (configuration not stated), 98%; under `COc1cc2ncnc(Nc3ccc(NC(=O)c4ccccc4)cc3)c2cc1OC`, 108%.
`Ic1cccc(CSc2nnc(-c3ccncc3)o2)c1`: the residual activity turned out to be 98%.
On to `O=C(Nc1cccc(Nc2cc(Nc3cccc(C(F)(F)F)c3)ncn2)c1)C1CC1`, for which the residual activity was 103%.
As for `O=[N+]([O-])c1ccc(-c2nc(-c3ccc(F)cc3)c(-c3ccncc3)[nH]2)cc1`, the residual activity stood at 112%.
Same read-out and setting: the same measure for `O=Nc1c(-c2c(O)[nH]c3ccccc23)[nH]c2ccccc12`: 93%; for `CN(C)CCCn1cc(C2=C(c3c[nH]c4ccccc34)C(=O)NC2=O)c2ccccc21`: 110%; for `O=C1Nc2cc(Br)ccc2/C1=C1/Nc2ccccc2/C1=N\O`: 102%.
The same measure, in the same setting: the same measure for `O=C1NC(=O)/C(=C/c2ccc3c(c2)OC(F)(F)O3)S1`: 106%.
The same measure, in the same setting: under `CC(=O)c1ccc(N2CCOCC2)cc1O` stands 106%; under `Nc1n[nH]c2nnc(-c3c(-c4ccccc4)nn4ccccc34)cc12`, 95%.
As to `Nc1nc(Nc2ccc(S(N)(=O)=O)cc2)nn1C(=S)Nc1c(F)cccc1F`, the residual activity was 4%.
Regarding `Cn1cnc2cc3c(Nc4cccc(Br)c4)ncnc3cc21`, the residual activity came to 106%.

For a further experiment, the target named is T2, Serine/threonine-protein kinase ULK2 (Homo sapiens). The note with it: at 10 µM.
`c1ccc(-c2n[nH]cc2-c2ccnc3ccccc23)nc1`: the residual activity worked out at 97%.
As for `Cn1nc2c3c(cccc31)C(=O)c1ccccc1-2`, the residual activity was 104%.
In the case of `COc1ccc(CNc2nc(N(CCO)CCO)nc3c2ncn3C(C)C)cc1`, the residual activity came to 97%.
For `CO[C@@H]1[C@H](N(C)C(=O)c2ccccc2)C[C@H]2O[C@]1(C)n1c3ccccc3c3c4c(c5c6ccccc6n2c5c31)C(=O)NC4`, the residual activity was 76%.
On the same count and under the same terms, under `C[C@@H](N)[C@H]1CC[C@H](C(=O)Nc2ccncc2)CC1` stands 39%.
On the same count and under the same terms, under `Cc1cccc(-c2[nH]c(C(C)(C)C)nc2-c2ccc3c(c2)OCO3)n1` stands 94%; under `Cc1cc2ncc(-c3ccccc3)nc2cc1C`, 88%; under `CCN(CC)C(=O)c1ccc(Nc2nc(OCC3CCCCC3)c3nc[nH]c3n2)cc1`, 35%.
The same measure, in the same setting: under `O=C1c2ccccc2-[n+]2ccc3c([nH]c4ccccc43)c21` stands 96%.
As to `Cc1ccc(S(=O)(=O)/C=C/C#N)cc1`, the residual activity was determined as 104%.
On the same count and under the same terms, under `c1ccc2c(-c3ccncc3)c[nH]c2c1` stands 97%.
Same read-out and setting: under `Cc1cncc2cccc(S(=O)(=O)N3CCCN(C(=O)CN)C[C@H]3C)c12` stands 47%; under `N#CCCc1ccc2c(c1)-c1[nH]c3ccc([N+](=O)[O-])cc3c1CC(=O)N2`, 21%.
Still for that read-out and setting: the same measure for `c1ccc(-c2n[nH]c3c2oc2ccccc23)cc1`: 86%; for `CO[C@H]1C[C@@H]2CC[C@@H](C)[C@@](O)(O2)C(=O)C(=O)N2CCCC[C@H]2C(=O)O[C@H]([C@H](C)C[C@@H]2CC[C@@H](O)[C@H](OC)C2)CC(=O)[C@H](C)/C=C(\C)[C@@H](O)[C@@H](OC)C(=O)[C@H](C)C[C@H](C)/C=C/C=C/C=C/1C`: 98%.
For `Nc1cccc(-c2cc3c(Oc4cccc(O)c4)ncnc3[nH]2)c1`, the residual activity stood at 76%.
Regarding `COc1ccc(S(=O)(=O)N(CCO)c2ccccc2CN(C)C/C=C/c2ccc(Cl)cc2)cc1`, the residual activity was 94%.
With `O=C1Nc2ccccc2/C1=C1/Nc2ccccc2/C1=N\OCCC(O)CO` (configuration not stated), the residual activity amounted to 74%.
Consider `COc1cc2ncnc(Nc3ccc(NC(=O)c4ccccc4)cc3)c2cc1OC`, for which the residual activity is 104%.
The same measure, in the same setting: under `O=C(Nc1cccc(Nc2cc(Nc3cccc(C(F)(F)F)c3)ncn2)c1)C1CC1` stands 103%.
As for `O=[N+]([O-])c1ccc(-c2nc(-c3ccc(F)cc3)c(-c3ccncc3)[nH]2)cc1`, the residual activity was determined as 106%.
On the same count and under the same terms, under `O=Nc1c(-c2c(O)[nH]c3ccccc23)[nH]c2ccccc12` stands 59%.
Take `CN(C)CCCn1cc(C2=C(c3c[nH]c4ccccc34)C(=O)NC2=O)c2ccccc21`: the residual activity was 88%.
For `O=C1Nc2cc(Br)ccc2/C1=C1/Nc2ccccc2/C1=N\O`, the residual activity was 98%.
Regarding `O=C1NC(=O)/C(=C/c2ccc3c(c2)OC(F)(F)O3)S1`, the residual activity was found to be 97%.
As for `CC(=O)c1ccc(N2CCOCC2)cc1O`, the residual activity was 90%.
Still for that read-out and setting: the same measure for `Nc1n[nH]c2nnc(-c3c(-c4ccccc4)nn4ccccc34)cc12`: 96%; for `Nc1nc(Nc2ccc(S(N)(=O)=O)cc2)nn1C(=S)Nc1c(F)cccc1F`: 0%.
On the same count and under the same terms, under `Cn1cnc2cc3c(Nc4cccc(Br)c4)ncnc3cc21` stands 99%.
